# Test results reported in paper PMC4151992.
# Assays:
# Test in all cases: cross-link between two proteins
# [1] = molecular target: Small ribosomal subunit protein eS1A (UniProt P33442)
# [2] = molecular target: Small ribosomal subunit protein eS4A (UniProt P0CX35)
# [3] = molecular target: Small ribosomal subunit protein eS6A (UniProt P0CX37)
# [4] = molecular target: Small ribosomal subunit protein eS7A (UniProt P26786)
# Chain of Small ribosomal subunit protein eS7A (P26786 whole entry): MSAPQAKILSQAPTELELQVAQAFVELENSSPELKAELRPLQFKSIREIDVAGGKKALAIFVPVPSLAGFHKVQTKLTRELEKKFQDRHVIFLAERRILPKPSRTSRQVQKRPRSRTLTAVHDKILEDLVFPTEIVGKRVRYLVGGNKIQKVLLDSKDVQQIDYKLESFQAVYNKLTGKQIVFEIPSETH
# Chain of Small ribosomal subunit protein uS8A, P0C0W1 (P0C0W1 whole entry): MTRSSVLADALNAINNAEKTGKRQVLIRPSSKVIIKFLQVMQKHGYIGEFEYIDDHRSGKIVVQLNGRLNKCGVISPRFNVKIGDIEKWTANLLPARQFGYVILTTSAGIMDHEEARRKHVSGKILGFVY
# Chain of Small ribosomal subunit protein eS4A (P0CX35 whole entry): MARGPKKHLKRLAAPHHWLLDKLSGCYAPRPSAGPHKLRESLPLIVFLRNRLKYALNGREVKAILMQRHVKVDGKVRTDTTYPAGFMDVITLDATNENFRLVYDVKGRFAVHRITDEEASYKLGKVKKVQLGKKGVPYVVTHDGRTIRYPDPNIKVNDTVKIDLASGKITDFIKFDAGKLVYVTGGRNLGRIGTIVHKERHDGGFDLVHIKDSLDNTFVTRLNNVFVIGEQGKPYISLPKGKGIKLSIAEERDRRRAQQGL
# Chain of Small ribosomal subunit protein eS6A (P0CX37 whole entry): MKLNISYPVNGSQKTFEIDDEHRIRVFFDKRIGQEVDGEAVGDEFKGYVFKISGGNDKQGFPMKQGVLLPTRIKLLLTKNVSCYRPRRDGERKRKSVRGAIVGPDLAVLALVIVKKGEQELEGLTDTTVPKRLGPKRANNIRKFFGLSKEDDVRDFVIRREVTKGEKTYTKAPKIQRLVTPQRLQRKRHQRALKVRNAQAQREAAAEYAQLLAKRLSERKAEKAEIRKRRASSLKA
# Chain of Small ribosomal subunit protein eS1A (P33442 whole entry): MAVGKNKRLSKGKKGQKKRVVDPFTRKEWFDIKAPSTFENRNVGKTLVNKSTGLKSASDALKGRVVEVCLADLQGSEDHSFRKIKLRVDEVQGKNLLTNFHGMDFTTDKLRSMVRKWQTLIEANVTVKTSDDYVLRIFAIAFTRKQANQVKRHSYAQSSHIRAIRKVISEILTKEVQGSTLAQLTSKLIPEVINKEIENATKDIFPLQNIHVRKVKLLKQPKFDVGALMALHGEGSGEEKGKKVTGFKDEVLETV
substance,measurement,setting,value
"Small ribosomal subunit protein uS11A, P06367",listed as a hit,[1],yes
"Small ribosomal subunit protein eS24A, P0CX31",listed as a hit,[2],yes
"Small ribosomal subunit protein eS4A, P0CX35",listed as a hit,[3],yes
"Small ribosomal subunit protein uS8A, P0C0W1",listed as a hit,[4],yes
